Experimental data from PubChem BioAssay AID743449 (Broad Institute, 2014).
Out of some 9,900 compounds screened, about 90 (0.9%) were called active. Inconclusive results (about 2%) are left out. The list comes from a sample in which actives are over-represented; it also holds similar structures and randomly drawn compounds. A number with no mark means an inactive call.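 Rule for the calls: active = mean normalized replicate activity at least 50 and at least half of replicates each reaching 50; inconclusive = only one of the two criteria met; inactive = neither criterion met.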

Assay: reduction of CTGF mRNA in DLD1 cells – DLD1 colon cancer cells, RT-qPCR, single point, primary screen (AID 743449);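 note: 0% = neutral control wells and 100% = dasatinib control wells; higher means stronger suppression of CTGF expression like dasatinib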
Settings: 24 h, at 12.5 µM, hits give high values
`CCNC(=O)c1cc2c(c(-c3cccc(-c4ccccc4F)c3)n1)[C@H](CCO)N(C(=O)CC1CC1)C2` showed an inhibition of -97.9%.
Molecule `COc1ccccc1NC(=O)N1CCCCN2[C@H](C1)[C@@H](c1ccc(-c3cccc(C#N)c3)cc1)[C@@H]2CO` has an inhibition of -9.55%.
With `C[C@@H]1CCCCO[C@H](CN(C)Cc2ccc(C(=O)O)cc2)[C@@H](C)CN([C@@H](C)CO)C(=O)c2cc(N(C)C)ccc2O1` the inhibition was -1.12%.
For `COc1cccc(NC(=O)N2C[C@H](O)COC[C@H]3O[C@H](CC(=O)N(C)C)CC[C@@H]32)c1`, the inhibition was -3.69%.
Molecule `COc1ccccc1NC(=O)N1CCCCN2[C@H](CO)[C@H](c3ccc(-c4cccc(C#N)c4)cc3)[C@H]2C1` has an inhibition of 19.1%.
With `CC(C)NC(=O)N[C@H]1CC[C@H](CC(=O)NCCCN(C)C)O[C@@H]1CO` the inhibition was 12%.
For `COc1ccc2c3c(n(C)c2c1)[C@H](CO)N(C)CC31CCN(C(=O)NC(C)C)CC1`, the inhibition was 18.6%.
With `C[C@H](O)C#Cc1ccc([C@H]2[C@@H](CO)N3CCCCN(C(=O)c4ccc5c(c4)OCO5)C[C@@H]23)cc1` the inhibition was 53.3% (active).
With `O=C(Nc1ccc(C(F)(F)F)cc1)Nc1ccc2c(c1)[C@H]1C[C@H](CC(=O)N3CCc4ccccc4C3)O[C@@H](CO)[C@H]1O2` the inhibition was 57.2% (active).
Work on `COCC(=O)N1CC[C@@H]2[C@@H](CO)Nc3ccc(C#Cc4ccc(F)cc4)cc3[C@@H]21` yielded an inhibition of 12.9%.
In the case of `CNC[C@H]1Oc2c(NC(=O)Nc3cccc4ccccc34)cccc2C(=O)N([C@H](C)CO)C[C@@H]1C`, the inhibition is reported as 50.9% (active).
Work on `O=C(Cc1cccnc1)N1[C@H](CNCC2CCC2)[C@H](c2ccccc2)[C@@H]1CO` yielded an inhibition of -21.2%.
Work on `CCCNC(=O)N(C)C[C@H]1[C@H](c2ccccc2)[C@@H](CO)N1C(=O)c1ccccc1` yielded an inhibition of 13.1%.
With `CN1CCN(C(=O)C[C@H]2CC[C@H]3[C@@H](COc4ccc(NC(=O)C5CCOCC5)cc4C(=O)N3C)O2)CC1` the inhibition was -56%.
In the case of `COc1ccc(NC(=O)N2CCCCN3[C@@H](CO)[C@H](c4ccc(-c5ccccc5F)cc4)[C@@H]3C2)cc1`, the inhibition is reported as 59.6% (active).
In the case of `COCC(=O)N1CC(=O)N2[C@H](CO)[C@@H](c3ccc(C#CC4CC4)cc3)[C@H]2C1`, the inhibition is reported as 62.3% (active).
With `CCC(=O)N(CC(C)C)C[C@@H]1[C@@H](c2ccccc2)[C@H](CO)N1C(=O)C1CCC1` the inhibition was 3.26%.
In the case of `CO[C@@H](CN(C)S(=O)(=O)c1ccc(C)cc1)[C@H](C)CN([C@@H](C)CO)S(=O)(=O)c1cccc(Cl)c1`, the inhibition is reported as 78.9% (active).
`CO[C@H](CN(C)S(=O)(=O)c1ccc(C)cc1)[C@@H](C)CN([C@@H](C)CO)S(=O)(=O)c1cccc(Cl)c1` gave an inhibition of 6.82%.
`COc1cccc(NC(=O)C[C@@H]2CC[C@@H]3[C@@H](COc4ccc(NC(=O)C5CC5)cc4C(=O)N3C)O2)c1` showed an inhibition of -24.6%.
For `NCC[C@H]1CC[C@@H](NC(=O)NC2CCCCC2)[C@H](CO)O1`, the inhibition was 53% (active).
Molecule `CC(C)NC(=O)N[C@@H]1CC[C@@H](CC(=O)NCCCN(C)C)O[C@H]1CO` has an inhibition of 1.3%.
For `CO[C@@H]1CN(C)C(=O)c2ccc(NS(=O)(=O)c3ccc(C)cc3)cc2OC[C@H](C)N(C)C[C@@H]1C`, the inhibition was -16.4%.
With `CC(C)(C)[S@](=O)N1Cc2cc(C(=O)NCCc3ccncc3)nc(-c3cccc(-c4cccc(C#N)c4)c3)c2[C@@H]1CCO` the inhibition was 79.3% (active).
`COc1ccccc1C#Cc1ccc([C@@H]2[C@@H](C#N)N(C(=O)C3CCC3)[C@@H]2CO)cc1` showed an inhibition of 21%.
Molecule `CC(C)(C)[S@](=O)N1Cc2cc(C(=O)NCCN3CCCC3)nc(-c3cccc(-c4ccc(C#N)cc4)c3)c2[C@@H]1CCO` has an inhibition of 29.4%.
In the case of `C[C@@H]1CN([C@@H](C)CO)C(=O)c2cc(NC(=O)Nc3ccccc3)ccc2O[C@@H](C)CCCCO[C@@H]1CN(C)C(=O)Nc1ccccc1`, the inhibition is reported as 62.7% (active).
Molecule `CCCC#Cc1ccc([C@@H]2[C@H]3CN(S(=O)(=O)c4ccccc4C)CC(=O)N3[C@H]2CO)cc1` has an inhibition of 26.1%.
In the case of `C[C@@H]1CN([C@@H](C)CO)C(=O)c2cc(NC(=O)Nc3cccc4ccccc34)ccc2O[C@@H](C)CCCCO[C@@H]1CN(C)Cc1ccc(C(F)(F)F)cc1`, the inhibition is reported as -20.9%.
`Cc1noc(C)c1NC(=O)N(C)C[C@@H]1OCc2ccccc2-c2c(n(C)c3ccccc23)C(=O)N([C@H](C)CO)C[C@@H]1C` showed an inhibition of -14.8%.
Molecule `CC(C)[C@H]1C(=O)N[C@H](c2cccc(Cl)c2)CC=CC[C@H](C)Oc2ccccc2C(=O)N1C` (mixture of isomers) has an inhibition of -2.2%.
With `CC(C)[C@@H]1C(=O)N[C@H](c2cccc(Cl)c2)CC=CC[C@@H](C)Oc2ccccc2C(=O)N1C` (mixture of isomers) the inhibition was 14.5%.
`CCN1Cc2cc(C(=O)Nc3nccs3)nc(-c3cccc(C4=CCCC4)c3)c2[C@H]1CCO` showed an inhibition of -15.8%.
Work on `C[C@@H]1CN([C@@H](C)CO)S(=O)(=O)c2ccc(C#Cc3cccc(F)c3)cc2O[C@@H]1CN(C)S(=O)(=O)c1cn(C)cn1` yielded an inhibition of 40.9%.
With `CO[C@@H](CN(C)Cc1cc(F)ccc1F)[C@@H](C)CN([C@H](C)CO)S(=O)(=O)c1ccc(C)cc1` the inhibition was 14.9%.
Molecule `C[C@H]1CN([C@@H](C)CO)C(=O)c2cc(NS(=O)(=O)c3cn(C)cn3)ccc2O[C@H]1CN(C)S(=O)(=O)c1ccc(F)cc1` has an inhibition of -21.9%.
`COc1ccccc1NC(=O)N1CCCCN2[C@H](CO)[C@@H](c3ccc(-c4cccc(C#N)c4)cc3)[C@H]2C1` showed an inhibition of -21.9%.
Molecule `O=C1CCCCn2nncc2COC[C@H](Cc2ccccc2)N1` has an inhibition of -21.7%.
For `O=C(Nc1ccc(F)cc1)N1CC(=O)N2[C@H](CO)[C@@H](c3ccc(C#Cc4cccnc4)cc3)[C@@H]2C1`, the inhibition was -8.94%.
Work on `O=C(CN1CCOCC1)N[C@@H]1CC[C@@H](CCn2cc(C3CC3)nn2)O[C@H]1CO` yielded an inhibition of -8.58%.
`CO[C@H](CN(C)S(=O)(=O)c1ccc(C)cc1)[C@H](C)CN([C@H](C)CO)S(=O)(=O)c1cccc(Cl)c1` showed an inhibition of 16.6%.
With `COc1cccc(C#Cc2ccc3c(c2)O[C@@H](CN(C)C(=O)CN2CCOCC2)[C@@H](C)CN([C@@H](C)CO)S3(=O)=O)c1` the inhibition was 50.7% (active).
Work on `O=C(CC1CC1)N1CC(=O)N2[C@H](C1)[C@H](c1ccc(C#Cc3cccc(F)c3)cc1)[C@@H]2CO` yielded an inhibition of 23.8%.
For `CN1[C@H](C(=O)Nc2nccs2)[C@@H](CO)[C@@H]2Cn3c(ccc(-c4ccccc4F)c3=O)[C@@H]21`, the inhibition was -2.79%.
In the case of `COc1ccc2c3c(n(C)c2c1)[C@@H](CO)N(S(C)(=O)=O)CC31CCN(Cc2nccs2)CC1`, the inhibition is reported as 14%.
`O=C(Nc1ccc(C(F)(F)F)cc1)Nc1ccc2c(c1)[C@H]1C[C@H](CC(=O)N3CCc4ccccc4C3)O[C@H](CO)[C@H]1O2` showed an inhibition of 41.9%.
With `COc1ccc2c3c(n(C)c2c1)[C@@H](CO)N(CC1CC1)CC31CN(S(=O)(=O)c2cn(C)cn2)C1` the inhibition was 10%.
`CNC[C@H]1OCc2ccccc2-c2ccccc2C(=O)N([C@H](C)CO)C[C@H]1C` gave an inhibition of -6.87%.
Molecule `CO[C@H](CN(C)S(=O)(=O)c1ccc(C)cc1)[C@H](C)CN([C@@H](C)CO)S(=O)(=O)c1cccc(Cl)c1` has an inhibition of 1.44%.
Work on `O=C(c1cccc(F)c1)N1CCCCN2[C@H](C1)[C@@H](c1ccc(C#CC3(O)CCCC3)cc1)[C@@H]2CO` yielded an inhibition of 30.5%.
`CNC[C@H]1Oc2c(NC(=O)Nc3cccc4ccccc34)cccc2C(=O)N([C@@H](C)CO)C[C@H]1C` gave an inhibition of -2.92%.
With `COc1ccccc1C(=O)Nc1ccc2c(c1)C(=O)N(C)C[C@@H](OC)[C@@H](C)CN(C(C)=O)[C@@H](C)CO2` the inhibition was -6.31%.
For `C[C@H]1CN([C@@H](C)CO)C(=O)c2cccc(NC(=O)c3nc4ccccc4s3)c2O[C@@H]1CN(C)C(=O)Nc1ccc2c(c1)OCO2`, the inhibition was 78.9% (active).
Molecule `O=C(C[C@H]1CC[C@@H](NC(=O)c2cccnc2)[C@@H](CO)O1)NCc1ccc(Cl)c(Cl)c1` has an inhibition of 26.4%.
Molecule `Cc1ccc(S(=O)(=O)N[C@@H]2C=C[C@@H](CC(=O)NCc3ccc(Cl)c(Cl)c3)O[C@H]2CO)cc1` has an inhibition of 31%.
`CS(=O)(=O)N1CC(=O)N2[C@H](C1)[C@H](c1ccc(C#Cc3ccc(F)cc3)cc1)[C@@H]2CO` showed an inhibition of -7.23%.
`CO[C@@H]1CN(C)C(=O)c2cc(NC(=O)Nc3cccc(Cl)c3)ccc2OC[C@@H](C)N(C(=O)Nc2c(C)noc2C)C[C@H]1C` gave an inhibition of 19.6%.
Work on `C[C@H](CO)N1C[C@H](C)[C@H](CN(C)C(=O)Nc2ccc3c(c2)OCO3)Oc2c(NC(=O)c3nc4ccccc4s3)cccc2C1=O` yielded an inhibition of 14.1%.
With `COc1ccc([C@H]2C/C=C\C[C@@H](c3ccc4c(c3)OCO4)NC(=O)[C@@H](c3ccccc3)CC(=O)N2)c(OC)c1` the inhibition was 58.4% (active).
In the case of `CCCNC(=O)N1[C@H](C#N)[C@@H](c2ccc(C#Cc3cccc(F)c3)cc2)[C@@H]1CO`, the inhibition is reported as 69.7% (active).
`C[C@H](CO)N1C[C@H](C)[C@@H](CN(C)C(=O)Nc2ccc3c(c2)OCO3)Oc2c(NC(=O)c3nc4ccccc4s3)cccc2C1=O` showed an inhibition of 46.6%.
In the case of `CN1C(=O)c2cc(NS(=O)(=O)c3ccccc3F)ccc2OC[C@H]2O[C@H](CC(=O)NC3Cc4ccccc4C3)CC[C@H]21`, the inhibition is reported as -1.53%.
With `N#Cc1cccc(-c2ccc3c(c2)[C@@H]2[C@@H](CCN2S(=O)(=O)c2ccc(F)cc2)[C@H](CO)N3)c1` the inhibition was 63% (active).
Molecule `O=C([C@@H]1[C@@H](CO)[C@@H]2Cn3c(ccc(-c4ccc(F)cc4)c3=O)[C@@H]2N1Cc1cocn1)N1CCCCC1` has an inhibition of -1.91%.
